About 7,900 targets were measured; listed, in parts, are those with a hit and a random draw of the rest. About 0.6% of all pairs of compound and target were hits. Unmarked numbers belong to inactive results.

Sequence of UniProt O75822 (O75822 whole entry, looked up): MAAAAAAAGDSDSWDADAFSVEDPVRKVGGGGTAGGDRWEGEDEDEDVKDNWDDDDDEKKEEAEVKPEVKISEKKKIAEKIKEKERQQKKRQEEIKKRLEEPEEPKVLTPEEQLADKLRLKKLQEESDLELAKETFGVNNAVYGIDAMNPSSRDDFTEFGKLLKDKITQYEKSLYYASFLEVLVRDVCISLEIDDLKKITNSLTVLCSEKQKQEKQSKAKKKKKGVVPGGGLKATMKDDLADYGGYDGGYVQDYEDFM
Sequence of UniProt Q04637 (Q04637 whole entry, looked up): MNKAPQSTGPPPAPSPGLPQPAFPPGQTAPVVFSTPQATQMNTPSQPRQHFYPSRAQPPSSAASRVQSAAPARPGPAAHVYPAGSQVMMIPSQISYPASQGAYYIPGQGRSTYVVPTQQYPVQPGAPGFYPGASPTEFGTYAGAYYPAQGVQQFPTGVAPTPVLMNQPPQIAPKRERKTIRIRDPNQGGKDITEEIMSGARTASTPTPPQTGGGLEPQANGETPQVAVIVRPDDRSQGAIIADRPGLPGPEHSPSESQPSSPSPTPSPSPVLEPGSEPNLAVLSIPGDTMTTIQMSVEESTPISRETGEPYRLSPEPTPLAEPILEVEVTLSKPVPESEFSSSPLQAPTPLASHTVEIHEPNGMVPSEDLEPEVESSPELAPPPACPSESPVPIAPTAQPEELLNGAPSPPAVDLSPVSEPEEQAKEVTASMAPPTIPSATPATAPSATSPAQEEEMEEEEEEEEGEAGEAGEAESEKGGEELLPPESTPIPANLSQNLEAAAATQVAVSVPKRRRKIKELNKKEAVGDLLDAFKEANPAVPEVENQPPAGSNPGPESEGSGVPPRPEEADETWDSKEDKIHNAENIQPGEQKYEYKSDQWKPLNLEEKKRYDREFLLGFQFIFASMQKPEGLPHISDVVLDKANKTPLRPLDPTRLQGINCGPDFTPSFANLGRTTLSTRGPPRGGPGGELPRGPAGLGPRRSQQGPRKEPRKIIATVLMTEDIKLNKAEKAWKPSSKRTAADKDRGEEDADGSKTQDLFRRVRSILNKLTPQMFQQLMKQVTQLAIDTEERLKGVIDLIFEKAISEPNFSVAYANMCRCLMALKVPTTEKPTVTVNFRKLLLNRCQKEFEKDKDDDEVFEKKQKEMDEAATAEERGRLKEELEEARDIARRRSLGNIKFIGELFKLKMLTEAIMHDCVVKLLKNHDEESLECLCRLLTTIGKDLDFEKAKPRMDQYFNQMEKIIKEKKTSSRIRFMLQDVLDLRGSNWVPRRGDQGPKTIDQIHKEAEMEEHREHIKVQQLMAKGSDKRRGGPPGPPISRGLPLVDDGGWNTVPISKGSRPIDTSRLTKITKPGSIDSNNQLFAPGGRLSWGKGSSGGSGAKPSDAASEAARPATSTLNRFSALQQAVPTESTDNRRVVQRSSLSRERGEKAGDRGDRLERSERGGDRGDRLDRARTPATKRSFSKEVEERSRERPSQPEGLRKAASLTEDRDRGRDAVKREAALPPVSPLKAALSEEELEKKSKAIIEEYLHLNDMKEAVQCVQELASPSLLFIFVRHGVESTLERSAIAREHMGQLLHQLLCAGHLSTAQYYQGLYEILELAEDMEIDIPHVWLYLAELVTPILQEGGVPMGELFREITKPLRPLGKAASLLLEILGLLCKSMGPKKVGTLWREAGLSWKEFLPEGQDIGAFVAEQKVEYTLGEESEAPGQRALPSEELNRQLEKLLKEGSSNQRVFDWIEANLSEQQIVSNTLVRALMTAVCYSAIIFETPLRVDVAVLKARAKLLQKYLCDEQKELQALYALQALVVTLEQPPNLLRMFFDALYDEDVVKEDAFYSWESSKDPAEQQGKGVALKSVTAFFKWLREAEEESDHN
Sequence of UniProt Q96GG9 (Q96GG9 whole entry, looked up): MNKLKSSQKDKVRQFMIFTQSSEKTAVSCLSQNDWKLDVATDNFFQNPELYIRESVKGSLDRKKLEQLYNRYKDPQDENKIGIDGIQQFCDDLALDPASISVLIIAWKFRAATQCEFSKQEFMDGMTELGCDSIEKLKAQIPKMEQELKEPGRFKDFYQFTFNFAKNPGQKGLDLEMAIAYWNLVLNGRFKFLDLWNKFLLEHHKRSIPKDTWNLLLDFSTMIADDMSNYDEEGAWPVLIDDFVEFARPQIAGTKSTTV
Sequence of UniProt P49366 (P49366 whole entry, looked up): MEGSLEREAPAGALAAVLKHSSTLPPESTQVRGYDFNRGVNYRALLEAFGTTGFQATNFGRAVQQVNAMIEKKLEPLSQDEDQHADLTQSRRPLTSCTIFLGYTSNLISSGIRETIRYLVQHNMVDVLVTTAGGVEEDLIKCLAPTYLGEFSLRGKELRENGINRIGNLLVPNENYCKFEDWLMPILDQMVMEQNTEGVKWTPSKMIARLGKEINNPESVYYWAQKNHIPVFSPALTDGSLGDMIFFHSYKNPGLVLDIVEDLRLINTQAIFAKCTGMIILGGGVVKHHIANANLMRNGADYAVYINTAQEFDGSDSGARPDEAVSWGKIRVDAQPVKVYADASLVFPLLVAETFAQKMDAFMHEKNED
Sequence of UniProt Q9H2P9 (Q9H2P9 whole entry, looked up): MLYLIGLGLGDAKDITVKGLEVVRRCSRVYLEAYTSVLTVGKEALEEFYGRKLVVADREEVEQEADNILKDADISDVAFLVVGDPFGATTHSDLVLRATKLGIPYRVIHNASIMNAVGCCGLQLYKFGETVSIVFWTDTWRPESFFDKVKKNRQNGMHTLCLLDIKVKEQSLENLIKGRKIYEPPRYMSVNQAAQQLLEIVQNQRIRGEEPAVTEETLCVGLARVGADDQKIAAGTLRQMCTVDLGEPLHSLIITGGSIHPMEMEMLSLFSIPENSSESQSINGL
Sequence of UniProt Q16531 (Q16531 whole entry, looked up): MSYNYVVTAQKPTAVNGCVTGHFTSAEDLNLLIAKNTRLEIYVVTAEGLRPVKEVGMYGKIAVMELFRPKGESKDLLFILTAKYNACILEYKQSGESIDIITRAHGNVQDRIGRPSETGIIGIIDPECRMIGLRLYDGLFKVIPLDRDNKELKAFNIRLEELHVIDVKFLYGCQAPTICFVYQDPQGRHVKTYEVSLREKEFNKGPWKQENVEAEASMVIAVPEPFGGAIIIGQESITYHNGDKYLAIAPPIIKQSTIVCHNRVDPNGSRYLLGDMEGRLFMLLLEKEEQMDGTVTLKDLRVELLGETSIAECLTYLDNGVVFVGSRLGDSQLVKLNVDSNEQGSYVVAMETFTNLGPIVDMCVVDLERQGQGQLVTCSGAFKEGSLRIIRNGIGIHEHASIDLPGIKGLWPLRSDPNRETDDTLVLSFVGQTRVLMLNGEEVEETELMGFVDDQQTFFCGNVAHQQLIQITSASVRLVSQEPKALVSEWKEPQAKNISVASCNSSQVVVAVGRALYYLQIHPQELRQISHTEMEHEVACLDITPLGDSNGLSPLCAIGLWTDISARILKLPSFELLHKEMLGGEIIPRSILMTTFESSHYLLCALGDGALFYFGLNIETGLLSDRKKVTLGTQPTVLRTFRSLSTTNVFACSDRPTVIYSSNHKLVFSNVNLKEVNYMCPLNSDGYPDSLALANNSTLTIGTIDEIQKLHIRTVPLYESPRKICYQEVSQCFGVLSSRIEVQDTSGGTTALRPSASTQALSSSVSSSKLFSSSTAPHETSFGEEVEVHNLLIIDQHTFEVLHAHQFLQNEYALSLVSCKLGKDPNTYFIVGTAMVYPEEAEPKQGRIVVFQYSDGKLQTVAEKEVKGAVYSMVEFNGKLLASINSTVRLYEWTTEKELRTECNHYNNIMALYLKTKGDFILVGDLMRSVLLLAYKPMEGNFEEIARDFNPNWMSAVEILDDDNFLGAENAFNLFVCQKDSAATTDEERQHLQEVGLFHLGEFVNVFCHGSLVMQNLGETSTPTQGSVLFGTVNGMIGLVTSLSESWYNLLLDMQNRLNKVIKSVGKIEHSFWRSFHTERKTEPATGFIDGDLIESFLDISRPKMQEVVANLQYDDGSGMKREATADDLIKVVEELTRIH
Sequence of UniProt P50570 (P50570 whole entry, looked up): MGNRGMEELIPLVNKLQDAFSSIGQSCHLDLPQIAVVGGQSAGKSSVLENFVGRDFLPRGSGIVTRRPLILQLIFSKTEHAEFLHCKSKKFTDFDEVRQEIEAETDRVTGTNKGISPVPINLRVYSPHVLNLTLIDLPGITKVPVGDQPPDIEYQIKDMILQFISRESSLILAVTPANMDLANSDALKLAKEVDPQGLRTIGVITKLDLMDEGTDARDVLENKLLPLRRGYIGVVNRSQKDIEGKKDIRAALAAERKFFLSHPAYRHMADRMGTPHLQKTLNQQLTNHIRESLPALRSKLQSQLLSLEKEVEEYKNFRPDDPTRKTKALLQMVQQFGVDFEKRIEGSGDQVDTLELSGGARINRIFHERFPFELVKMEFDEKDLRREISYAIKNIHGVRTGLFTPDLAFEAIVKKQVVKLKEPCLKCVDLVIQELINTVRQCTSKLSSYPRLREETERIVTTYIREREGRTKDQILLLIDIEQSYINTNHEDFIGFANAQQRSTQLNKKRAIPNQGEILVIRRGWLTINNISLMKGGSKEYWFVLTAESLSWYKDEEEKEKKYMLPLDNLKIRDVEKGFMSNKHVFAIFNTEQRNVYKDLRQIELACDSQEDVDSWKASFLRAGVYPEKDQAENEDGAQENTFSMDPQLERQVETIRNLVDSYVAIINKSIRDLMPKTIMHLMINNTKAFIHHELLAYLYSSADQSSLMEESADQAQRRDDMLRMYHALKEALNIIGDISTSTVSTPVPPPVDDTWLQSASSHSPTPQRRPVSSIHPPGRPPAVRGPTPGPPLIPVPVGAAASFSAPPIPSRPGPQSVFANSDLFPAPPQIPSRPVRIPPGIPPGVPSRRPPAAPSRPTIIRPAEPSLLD
Sequence of UniProt P06730 (P06730 whole entry, looked up): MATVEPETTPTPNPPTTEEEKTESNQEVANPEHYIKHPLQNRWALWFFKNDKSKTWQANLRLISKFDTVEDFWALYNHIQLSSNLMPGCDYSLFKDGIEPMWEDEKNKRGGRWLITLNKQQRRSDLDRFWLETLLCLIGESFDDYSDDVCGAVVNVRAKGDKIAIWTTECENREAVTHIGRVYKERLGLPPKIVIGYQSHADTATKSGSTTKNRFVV

Compound in this test: CN1CCN(CCOc2cc(OC3CCOCC3)c3c(Nc4c(Cl)ccc5c4OCO5)ncnc3c2)CC1 [saracatinib]
The test can be described thus: log2 fold change, soluble protein after heating vs DMSO (PISA); higher = thermal stabilisation; K562 cells, 10 uM, 30 min; active = over 0.2 and 3.5 SD of the protein, either way, in both replicates (recomputed). The procedure, abridged: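 Values are thermal stability changes relative to control samples and are taken from duplicates. They are stated as log2 fold changes. Before quantification by TMTpro 16plex LC-MS/MS with equalised channel sums, K562 cells at 2×10^6 cells/mL were treated with 10 μM compound for 30 min, heated in aliquots for 3 min across 48°C-58°C, pooled, extracted in PBS with 0.5% NP-40 at 4°C, and centrifuged at 21,000xg for 90 min to give the soluble supernatant.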
Take DDB1 (UniProt Q16531): the log2 fold change was 0.04.
In the case of DNM2 (UniProt P50570) it was -0.028; in that of ESS2 (UniProt Q96DF8), 0.041; in that of DCUN1D1 (UniProt Q96GG9), 0.032.
As for EXOC4 (UniProt Q96A65), the log2 fold change was -0.013.
On to EDC4 (UniProt Q6P2E9), for which the log2 fold change is -0.023.
The same measure for DAB2 (UniProt P98082): -0.044; for DHRS7B (UniProt Q6IAN0): -0.003; for F5 (UniProt P12259): -0.003.
On to DDX46 (UniProt Q7L014), for which the log2 fold change is 0.
As for EXTL2 (UniProt Q9UBQ6), the log2 fold change was 0.157.
In the case of DYNC1LI2 (UniProt O43237) it was -0.001.
With EFL1 (UniProt Q7Z2Z2), the log2 fold change was -0.036.
The same measure for CUX1 isoform 3 (UniProt P39880): 0.002; for FAM114A2 (UniProt Q9NRY5): 0.005; for CTSH (UniProt P09668): 0.101.
Take DHX36 (UniProt Q9H2U1): the log2 fold change is -0.014.
In the case of DNAH11 (UniProt Q96DT5) it was 0.301; in that of DPH5 isoform 5 (UniProt Q9H2P9), -0.007; in that of DHCR24 (UniProt Q15392), 0.761.
As to DHRS13 (UniProt Q6UX07), the log2 fold change is -0.03.
In the case of CUX1 isoform 2 (UniProt Q13948) it was -0.065; in that of DBNL isoform 3 (UniProt Q9UJU6), 0.04.
As for CYFIP1 (UniProt Q7L576), the log2 fold change is -0.023.
On to ERCC6 (UniProt Q03468), for which the log2 fold change is -0.006.
As for DHX40 (UniProt Q8IX18), the log2 fold change was 0.069.
The same measure for EEF1AKNMT (UniProt Q8N6R0): -0.063; for DHPS (UniProt P49366): 0.087; for DHRS1 (UniProt Q96LJ7): -0.074.
The same measure for CTSV (UniProt O60911): -0.049; for DHCR7 (UniProt Q9UBM7): 0.412; for EIF4G1 isoform 8 (UniProt Q04637): -0.08.
FAM3A (UniProt P98173): the log2 fold change was 0.038.
The same measure for CTNNB1 (UniProt P35222): 0.032.
Take EIF3J (UniProt O75822): the log2 fold change is -0.042.
In the case of EVC2 (UniProt Q86UK5) it was -0.151; in that of EIF4E isoform 2 (UniProt P06730), 0.04.
On to EGLN1 (UniProt Q9GZT9), for which the log2 fold change was -0.01.
In the case of EHD2 (UniProt Q9NZN4), the log2 fold change is 0.016.

Source of the values: the supplement of paper PMC10849652.
